High-throughput results from PubChem BioAssay.
A selection: hits, their analogues and other compounds. The true share with any hit is near 2.2%.
Giardia kill = Giardia lamblia killing; Giardia lamblia trophozoite viability; activity change, % at 7.66 µM, hits read low; hit rate 0.15% among 340,000; in the data active = activity change below about -80%; inconclusive = between about -30% and that limit;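 also: parasites exposed to compound for two days anaerobically before the ATP read; % is scaled to controls: 0 for no effect and ±100 for the full control effect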
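Giardia trophozoites, 100 cells per well, were exposed to compounds for 48 hrs at 37 deg C under anaerobic conditions; viability was then read as ATP content by bioluminescence after 15-30 min at room temperature.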
rTrxR1 inhibitor = blocks rat thioredoxin reductase 1; recombinant rTrxR1, NADPH fluorescence consumption, selenite substrate; Potency, µM (series often up to 114 µM), for inactives: at the highest dose activity change, negative = inhibition, hits mostly inhibitors; hit rate 1% among 390,000; also: potency is read from the fitted curve at half-maximal effect; % is scaled to controls: 0 for no effect and ±100 for the full control effect; nearly all actives have a fitted effect of over 65% in size
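Rat TrxR1 (90 nM in the dispensed reagent) was pre-reduced with 400 uM NADPH for 5 min at room temperature, then incubated with compound for 15 min. After 400 uM selenite was added, NADPH fluorescence (Ex 340/Em 450 nm) was followed for 8 min.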
TrxR1 substrate = rat thioredoxin reductase 1 substrate activity; purified TrxR1 substrate turnover, NADPH consumption readout; hit rate 0.01% among 390,000; Potency, µM (highest dose often 114 µM), for inactives: at the highest dose activity change, negative = substrate turnover; AID 588456; also: potency is read from the fitted curve at half-maximal effect; % is scaled to controls: 0 for no effect and ±100 for the full control effect; nearly all actives have a fitted effect of over 50% in size
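Rat TrxR1, dispensed at 90 nM, was prereduced with 400 uM NADPH (final) for 5 min at ~22 deg C, then incubated with compound 15 min before 400 uM selenite. A first-read NADPH fluorescence drop versus no-compound background flagged substrates.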
IL2 activator = IL-2 activation | activation, % (series mostly up to about 46 µM) | hit rate 0.065% among 360,000 | IL-2 activation reporter assay, cell-based qHTS; stimulated with anti-CD3/CD4/CD28 beads; in transgenic mouse T cells | AID 652025; in the data active = activation above about 50%; inconclusive = mostly about 30% to 49%; also: 0% is about no effect
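Unstimulated transgenic mouse T cells, 750 per well, received compound and, after 60 minutes, anti-CD3/anti-CD4 bead plus anti-CD28 stimulation. EGFP and DsRed were quantified after 18 hours.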
BRCA1 expr act = BRCA1 expression activation; hit rate 1.1% among 380,000; Potency, µM (series often up to 46.1 µM), for the others: at the top dose activation, actives largely listed as activators; MCF7-BRCA1-FFLuc reporter, luminescence, 48 h; response scale: scaled: vehicle 0%, 10 µM genistein 100%; AID 624202; also: potency is read from the fitted curve at half-maximal effect; nearly all actives have a fitted effect of over 80% in size
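First, MCF7-BRCA1-FFLuc cells (2000/well) attach for 2 h; next, compounds are pin-added and incubated 48 h at 37 °C; finally, luciferase reagent is added and luminescence read after 15 min.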
IDH1 R132H inh = inhibitors of human mutant IDH1 R132H; O75874; IDH1-R132H enzyme, NADPH consumption, diaphorase/resazurin fluorescence; Potency, µM (highest dose often 76.6 µM), inactives show at the top dose activity change, negative = inhibition, hits mostly inhibitors; hit rate 0.093% among 390,000; also: potency is read from the fitted curve at half-maximal effect; % is scaled to controls: 0 for no effect and ±100 for the full control effect; nearly all actives have a fitted effect of over 65% in size
Target sequence (O75874 whole entry R132H, stated change not applied): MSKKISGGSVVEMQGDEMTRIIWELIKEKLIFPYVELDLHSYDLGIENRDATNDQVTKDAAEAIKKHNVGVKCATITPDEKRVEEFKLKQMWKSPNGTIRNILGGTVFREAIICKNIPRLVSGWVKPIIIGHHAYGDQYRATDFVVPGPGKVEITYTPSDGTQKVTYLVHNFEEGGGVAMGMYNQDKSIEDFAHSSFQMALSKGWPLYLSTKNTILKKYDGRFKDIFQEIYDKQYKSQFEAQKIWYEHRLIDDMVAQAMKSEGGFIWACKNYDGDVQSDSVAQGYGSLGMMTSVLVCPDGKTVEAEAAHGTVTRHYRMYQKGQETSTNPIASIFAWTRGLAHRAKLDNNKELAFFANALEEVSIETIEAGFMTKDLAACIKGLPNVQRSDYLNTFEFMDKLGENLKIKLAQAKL
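IDH1-R132H (0.5 ug/mL dispensed) in pH 7.5 Tris buffer was preincubated 30 min with compound, then given a substrate mix of 0.016 mM NADPH and 2 mM alpha-KG for 80 min at room temperature; remaining NADPH was read by diaphorase/resazurin fluorescence.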
An asterisk follows results filed as active; u = inconclusive; x = not tested or not shown; ! = a repeat was not active; [ ] = remark or other dose. Unless noted, calls follow the shape of the dose curve; as a rule, active = well fitted curve in the direction sought with a large enough effect; inconclusive = small, poorly fitted or top-dose-only effect, or another doubt; inactive = no such curve, though single readings can be large; an effect the other way counts as inactive or inconclusive.

SMILES	Giardia kill	rTrxR1 inhibitor	TrxR1 substrate	IL2 activator	BRCA1 expr act	IDH1 R132H inh
Cc1ccc(CNC(=O)CC(C)S(=O)(=O)c2ccc3c(c2)NC(=O)CS3)o1 (stereo not given)	-21	16µM*	3%	2	-2%	1%
CN1CCSc2ccc(C(=O)Nc3cc(F)ccc3F)cc21	31	9%	37%	-1	13µM*	5%
Cc1nn(-c2ccccc2)c2nc(-c3ccncc3)cc(C(=O)NCc3ccco3)c12	-2	50µM*	1%	-2	-92%	-10%
O=C1OC(c2ccccc2)=C/C1=C/N1CCOCC1	15	u	-7%	-1	13µM*	0%
CC(C)(C)c1ccc(C(=O)NCC(=O)OCc2cc(=O)n3nc(C4CC4)sc3n2)cc1	x	12%[57.1 µM]	2%[57.1 µM]	x	16%	-13%
CC(NC(=O)/C=C/c1ccco1)c1nc2ccccc2n1Cc1c(Cl)cccc1Cl (stereo not given)	-8	u	8%[57.1 µM]	-2	-27%	0%
CCCN(CCC)CCCNC(=O)C1CCCN(S(=O)(=O)c2cccc3nsnc23)C1 (stereo not given)	x	-4%	-8%	x	x	-5%
N/C(=N/OC(=O)c1ccccc1F)c1nonc1N	-25	-5%	-1%	-1	u	0%
CN(c1ccccc1)S(=O)(=O)c1ccc(NC(=O)c2nc(S(C)(=O)=O)ncc2Cl)cc1	-24	0.79µM*	0%	-4	-76%	3%
CC1=C(C(=O)Nc2ccccc2)C(c2ccc[nH]2)n2ncnc2N1 (stereo not given)	x	40µM*!	-3%[57.1 µM]	x	-17%	x
Cc1ccc(S(=O)(=O)n2nc(-c3ccco3)nc2SCc2ccccc2)cc1	-7	-4%	4%	-1	11µM*	6%
N#CC1=C(N)N(c2ccc(F)cc2)C2=C(C1c1ccc(O)cc1)S(=O)(=O)CC2 (stereo not given)	0	7.9µM*	9%[57.1 µM]	-1	-4%	1%
CCOc1ccc(NC(=O)c2oc3ccccc3c2NC(=O)c2c(F)cccc2F)cc1	x	56µM*	19%	x	0%	23%
CCC(Sc1nc2nccnc2c(=O)n1Cc1ccc(C)cc1)C(=O)NC1CCCCC1 (stereo not given)	x	4%	-1%	x	x	-7%
COc1cc(Nc2ccc(C)cc2)c([N+](=O)[O-])nc1[N+](=O)[O-]	u	4.5µM*	-12%	-3	-85%	7%
CCN(CCN(C)Cl)/[N+]([O-])=N/Oc1ccc([N+](=O)[O-])cc1[N+](=O)[O-]	x	10µM*	-3%	x	-6%	x
CNc1cccc(-c2cccc(O)c2)n1	x	x	x	0	10µM*	x
O=C1NC(=S)S/C1=C\c1ccc(SCc2ccco2)o1	5	8.9µM*	-3%	-2	-6%	-6%
CCc1oc2ccccc2c1C(=O)CCN1CCCCC1	5	0.11µM*	4%	-3	-68%	0%
CC(=O)c1cccc(NC(=O)c2ccc([N+](=O)[O-])o2)c1	-88*	-3%[57.1 µM]	2%[57.1 µM]	0	-18%	-1%
CC1(C)CC(=O)C(C(C2=C(O)CC(C)(C)CC2=O)c2cccc(O)c2)C(=O)C1 (stereo not given)	-3	-30%[57.1 µM]	2%[57.1 µM]	0	-21%	4%
CCN(C(=O)CSc1nc(-c2ccccc2)no1)c1cccc(C)c1	x	1%	5%	x	x	14%
CCc1sc(C(C2C(=O)CC(C)(C)CC2=O)C2C(=O)CC(C)(C)CC2=O)cc1[N+](=O)[O-]	-2	1.8µM*	-2%[57.1 µM]	-3	-70%	1%
c1ccc(-c2noc(C34CC5CC(CC(C5)C3)C4)n2)nc1	14	8%	3%	2	3.5µM*	3%
Cn1ncc(S(=O)(=O)Cc2ccccc2)c(Cl)c1=O	-15	1.1µM*	10%[57.1 µM]	-1	16%	16%
SMILES	Giardia kill	rTrxR1 inhibitor	TrxR1 substrate	IL2 activator	BRCA1 expr act	IDH1 R132H inh
O=C(Cn1cnc([N+](=O)[O-])c1)c1ccc(Cl)cc1	-29	14%	0%	2	17%	3%
Cc1ccc(N(C(=O)CCl)C(C(=O)NC2CCCCC2)c2cccnc2)cc1C (stereo not given)	11	10µM*	-4%	-7	-82%	-8%
Cc1cccc(OCCNc2ccc(C(F)(F)F)cc2[N+](=O)[O-])c1	6	11%[57.1 µM]	-7%[57.1 µM]	23	3.2µM*	0%
CCOC(=O)c1c(-c2ccc(C)cc2C)csc1NC(=O)c1ccccc1Cl	x	14%	2%	x	x	-5%
Cc1cccc(NC(=O)COc2ccc(Br)cc2/C=N/O)c1	-8	-11%	-16%	-1	4.5µM*	-6%
N/C(=N\OC(=O)c1ccc2c(c1)OCO2)c1ccncc1	-2	0%	-6%	0	4.5µM*	-2%
Nc1nc2sc3c(c2c(=O)s1)CCCC3	5	-11%	-5%	-2	11µM*	4%
CC(C)Cc1nnc(NC(=O)C23CC4CC(CC(C4)C2)C3)s1	6	16%	-1%	0	6%	9%
Nc1sc2c(c1C(=O)NC1CCS(=O)(=O)C1)CCC2 (stereo not given)	-17	25µM*	9%[57.1 µM]	-1	-4%	1%
Nc1nc2ccccc2cc1-c1cccs1	4	0%	64%	0	3.2µM*	-3%
O=C(CSc1ccc(-c2ccco2)nn1)NCc1ccc(F)cc1	17	50µM*	7%	0	-27%	1%
Cc1cc(C)c(S(=O)(=O)NCC23C=CC(O2)C2C(=O)N(c4ccccc4)C(=O)C23)c(C)c1 (stereo not given)	-29	14µM*	-13%	-1	-2%	7%
CCOc1ccc(S(=O)(=O)NCC(c2cccs2)S(=O)(=O)c2ccc(C)cc2)cc1 (stereo not given)	x	0.89µM*	0%[57.1 µM]	x	x	5%
COc1ccc(-c2c(C)nn3c(N4CCN(c5ccccc5)CC4)cc(C)nc23)cc1OC	x	4%	-2%	x	-4%	-2%
CSc1ccc(/C=N/NC(=O)c2cccs2)cc1	0	15%	5%	-4	u	12%
Cc1c(C(=O)c2ccc(Cl)cc2[N+](=O)[O-])c2ccccn2c1CCC#N	-100*	-21%[57.1 µM]	-2%[57.1 µM]	0	-8%	6%
Cc1ccc(OCCCn2c(=O)sc3ccccc32)cc1	-2	12%	-5%	0	43%	0%
COc1ccc(C(=O)CSc2nnc(-c3ccco3)n2C)cc1	3	u	-1%[57.1 µM]	-3	9%	6%
Cc1ccc(N2C(=O)CS(=O)(=O)CC2=O)cc1	-15	4.5µM*	8%[57.1 µM]	0	23%	9%
COc1cccc(/C=C/c2nc(C#N)c(N3CCCCCC3)o2)c1	x	81%	351%	x	9%	-5%
Cc1csc(NC(=O)c2cc3ccccc3o2)n1	u	-3%	-10%	0	57%	0%
COc1ccc(-c2noc(CSc3ccccc3)n2)cc1OC	-2	11%[57.1 µM]	-6%[57.1 µM]	-1	11µM*	0%
